Assay outcomes as filed in PubChem.
This is a sample that favours compounds with a hit; in the whole collection about 11% have one here.
FLuc inh-1: Firefly luciferase inhibition profiling of diverse chemical library using quantitative high-throughput screening | 2.5% of 76,000 active | Luciferin 4-monooxygenase (Photinus pyralis), P08659 | purified P. pyralis luciferase, luminescence, biochemical | AID 1347043, 2019 | Potency, µM (titrated, usually from 115 µM), hits mostly inhibitors; further: on the % scale 0 is the no-effect control and ±100 the full control effect; nearly all actives have a fitted effect of over 65% in size
Target sequence (P08659 whole entry, looked up): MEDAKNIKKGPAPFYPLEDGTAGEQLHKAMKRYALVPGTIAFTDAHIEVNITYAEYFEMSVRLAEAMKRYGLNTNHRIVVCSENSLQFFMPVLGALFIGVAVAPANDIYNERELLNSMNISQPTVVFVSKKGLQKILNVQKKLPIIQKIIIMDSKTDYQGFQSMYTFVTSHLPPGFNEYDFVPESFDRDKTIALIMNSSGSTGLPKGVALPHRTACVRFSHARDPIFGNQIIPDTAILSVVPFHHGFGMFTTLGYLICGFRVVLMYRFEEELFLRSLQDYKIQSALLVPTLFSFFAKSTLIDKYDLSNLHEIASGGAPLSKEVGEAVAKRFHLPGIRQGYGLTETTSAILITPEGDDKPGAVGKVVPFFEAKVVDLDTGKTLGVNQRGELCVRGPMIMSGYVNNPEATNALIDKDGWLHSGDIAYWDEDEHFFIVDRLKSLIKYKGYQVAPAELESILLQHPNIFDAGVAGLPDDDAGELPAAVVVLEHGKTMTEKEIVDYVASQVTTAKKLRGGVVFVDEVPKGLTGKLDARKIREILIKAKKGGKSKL
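Luminescence read by CCD imaging after purified firefly luciferase (10nM final) was added to substrate buffer holding 10uM D-luciferin and 10uM ATP, pH 7.5, pre-dosed with compound.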
HEK293 tox: Cytotoxic Profiling in HEK 293 Cell Line of Diverse Libraries Using Quantitative High-Throughput Screening. HEK 293 viability, ATP luminescence (CellTiter-Glo), 48-72 h. Potency, µM (highest dose often 115 µM), inactives show top-dose activity change, negative = cytotoxicity, actives largely listed as inhibitors. 6.6% of 94,000 active; further: on the % scale 0 is the no-effect control and ±100 the full control effect; nearly all actives have a fitted effect of over 60% in size
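Viability of HEK 293 cells, plated at 250 cells/well, was judged by cellular ATP after compound treatment for 48 or 72 hr. Luminescence was imaged 10 min after CellTiter-Glo addition at room temperature.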
NPR1 antag: Natriuretic polypeptide receptor (hNpr1) antagonism - Primary qHTS; 1.6% of 76,000 active; Potency, µM (doses to about 46.3 µM), for inactives: at the top dose activity change, negative = inhibition, hits mostly inhibitors; HEK293 hNpr1 GloSensor cGMP, ANP-stimulated luminescence; Atrial natriuretic peptide receptor 1 (Homo sapiens), P16066; AID 1347048, 2019; calls by dose curve; further: on the % scale 0 is the no-effect control and ±100 the full control effect; nearly all actives have a fitted effect of over 60% in size
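Compound pre-incubated 30 min at room temperature on GloSensor-loaded HEK293 cells stably carrying hNpr1 and the pGS-40F cGMP biosensor. Stimulation uses hNppA at 0.1 nM final; luminescence is taken at baseline and 20 min post-agonist.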
NIH3T3 tox: Cytotoxic Profiling in NIH 3T3 Cell Line of Diverse Libraries Using Quantitative High-Throughput Screening; NIH 3T3 viability, CellTiter-Glo ATP luminescence, 48-72 h; Potency, µM (highest dose often 96.7 µM), for the others: at the top dose activity change, negative = cytotoxicity, actives largely listed as inhibitors; 4.3% of 94,000 active; further: on the % scale 0 is the no-effect control and ±100 the full control effect; nearly all actives have a fitted effect of over 55% in size
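Cytotoxicity is measured as loss of cellular ATP: NIH 3T3 cells (400/well) are exposed to compound for 48 or 72 hr at 37 °C, then CellTiter-Glo luminescence is imaged after 10 min at room temperature.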
FLuc SDR -ATP: Firefly luciferase (FLuc-C-HiBiT) SDR gain of signal screen - without ATP; shares compounds with FLuc inh-1; 7.8% of 1,300 active; Purified FLuc-C-HiBiT, Nano-Glo HiBiT luminescence, no ATP; Potency, µM (top dose mostly 32.7 µM), inactives show at the top dose activation (signal gain), actives largely listed as activators; further: nearly all actives have a fitted effect of over 55% in size
FLuc SDR ATP: Firefly luciferase (FLuc-C-HiBiT) SDR gain of signal screen - plus ATP | shares compounds with FLuc inh-1 | purified FLuc-C-HiBiT + ATP, HiBiT complementation luminescence | Potency, µM (highest dose often 32.7 µM), for the others: at the highest dose activation (gain of signal), most hits filed as activators | 8.7% of 1,300 active | AID 1963319, 2024;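 further: signal reports ligand binding via conformational change of the enzyme rather than luciferase catalysis; % of control where 0% means no effect; nearly all actives have a fitted effect of over 55% in size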
FLuc inh-2: Firefly luciferase (FLuc-C-HiBiT) enzymatic inhibition screen - Functional assay; Potency, µM (series often up to 32.7 µM), without a hit: at the highest dose activity change, negative = inhibition, most hits filed as inhibitors; purified FLuc-C-HiBiT enzyme, luciferin luminescence; shares compounds with FLuc inh-1; 42% of 1,300 active; further: on the % scale 0 is the no-effect control and ±100 the full control effect; nearly all actives have a fitted effect of over 70% in size
* = called active by the depositor; [ ] = another dose, or the depositor's remark. Unless noted, the call rests on the fitted dose curve; in most records, active means well fitted curve in the direction sought with a large enough effect; inconclusive means small, poorly fitted or top-dose-only effect, or another doubt; inactive means no such curve, though single readings can be large; an effect the other way counts as inactive or inconclusive. Potency means the concentration at half of the fitted maximal effect.

What do the screens show for `O=C([C@H]1C[C@H](Oc2ccccc2)CN1Cc1ccc2[nH]ccc2c1)N1CCOCC1`?
FLuc inh-1: inactive; HEK293 tox: -28%; NPR1 antag: 4%; NIH3T3 tox: -27%

Results for COc1cccc(CN2CCNc3cc(-c4ccnc(C)c4)ncc3C2)c1 ?
FLuc inh-1: 14µM*; HEK293 tox: 71µM*; NPR1 antag: -4%[70.6 µM]; NIH3T3 tox: inconclusive; FLuc SDR -ATP: 17%[49.3 µM]; FLuc SDR ATP: 16%[49.3 µM]; FLuc inh-2: inconclusive

How did COCCN1CCCC(c2[nH]ccc2C(=O)N2CCSCC2)C1 (centres undefined) do in these assays?
FLuc inh-1: inactive; HEK293 tox: inactive; NPR1 antag: 0%; NIH3T3 tox: -4%

What do the screens show for `c1ccc(-n2ncc3c(N4CCCCC4)ncnc32)cc1`?
FLuc SDR -ATP: 3.5µM*; FLuc SDR ATP: inconclusive; FLuc inh-2: 0.88µM*

What do the screens show for `c1ccc(Nc2cc3c(cn2)CN(CC2CCOC2)CCN3)cc1` (centres undefined)?
FLuc SDR -ATP: 17%[49.3 µM]; FLuc SDR ATP: 11%[49.3 µM]; FLuc inh-2: inconclusive

What do the screens show for `CN(C)c1cccc(C(=O)NC2CCN(c3cc(-c4ccccc4)[nH]n3)C2)c1` (centres undefined)?
FLuc inh-1: 7.1µM*; HEK293 tox: inconclusive; NPR1 antag: -26%; NIH3T3 tox: inconclusive; FLuc SDR -ATP: 13%; FLuc SDR ATP: 7.9µM*; FLuc inh-2: 7µM*

How did COc1ccc(CC(=O)NCc2cc(C)cc3c(C)c(C)[nH]c23)c(OC)c1 do in these assays?
FLuc inh-1: inactive; HEK293 tox: inconclusive; NPR1 antag: -21%; NIH3T3 tox: inconclusive

What do the screens show for `COc1ccc2nc(-c3cccc(C(C)=O)c3)sc2c1`?
FLuc SDR -ATP: 12µM*; FLuc SDR ATP: inconclusive; FLuc inh-2: 1.2µM*

What do the screens show for `OC1CCCN(c2ccc(-c3nc(-c4cccc(C(F)(F)F)c4)no3)cn2)C1` (centres undefined)?
FLuc inh-1: 1.6µM*; HEK293 tox: inconclusive; NPR1 antag: 10µM*; NIH3T3 tox: inconclusive; FLuc SDR -ATP: 15%; FLuc SDR ATP: 13%; FLuc inh-2: inconclusive

Results for COCCN1CCNc2cc(-c3cccc(N(C)C)c3)ncc2C1 ?
FLuc SDR -ATP: 31%[49.3 µM]; FLuc SDR ATP: inconclusive; FLuc inh-2: 16µM*

How did COCCn1ncc(N2CCCC(CC(=O)N(C)CCc3ccccn3)C2)cc1=O (centres undefined) do in these assays?
FLuc inh-1: inactive; HEK293 tox: 0%; NPR1 antag: 3%; NIH3T3 tox: 2%

Results for Cc1ccc(N2C(=O)c3n[nH]c(C)c3C2c2ccc(Cl)cc2)cc1 (centres undefined) ?
FLuc SDR -ATP: 17%; FLuc SDR ATP: 12%; FLuc inh-2: inconclusive

Results for O=C(NCCC1CCN(C(=O)Nc2cccc(F)c2)CC1)c1ccccc1 ?
FLuc inh-1: inconclusive; HEK293 tox: -5%; NPR1 antag: 2%; NIH3T3 tox: -24%

Results for CCn1cc(S(=O)(=O)N2CC(Oc3ccccc3-c3noc(C)n3)C2)cn1 ?
FLuc inh-1: inactive; HEK293 tox: 0%; NPR1 antag: -24%; NIH3T3 tox: 0%

Results for C[C@H](C(=O)N(C)CCC#N)C1CC[C@@]2(C)Cc3sc(NC(=O)c4cccn4C)nc3[C@@H](C)[C@@H]2[C@H]1O (some centres undefined) ?
FLuc inh-1: 5µM*; HEK293 tox: inconclusive; NPR1 antag: inconclusive; NIH3T3 tox: inconclusive; FLuc SDR -ATP: 30%; FLuc SDR ATP: inconclusive; FLuc inh-2: 7µM*

Results for O=C(Nc1ccc2c(c1)OCCO2)N1CC(c2nc(CCOCC3CC3)no2)C1 ?
FLuc inh-1: 11µM*; HEK293 tox: inconclusive; NPR1 antag: 2%; NIH3T3 tox: -26%; FLuc SDR -ATP: 21%; FLuc SDR ATP: 13%; FLuc inh-2: inconclusive

Results for O=C(C1CCCN1c1nccc(Nc2ccccc2F)n1)N1CCN(Cc2ccccc2)CC1 (centres undefined) ?
HEK293 tox: 32µM*; NIH3T3 tox: inconclusive

What do the screens show for `O=C(NCc1cccc(Cl)c1)C1CCCN(c2nn3cc(-c4ccc(F)cc4)nc3s2)C1` (centres undefined)?
FLuc SDR -ATP: 21%; FLuc SDR ATP: inconclusive; FLuc inh-2: inconclusive

What do the screens show for `CC(=O)Nc1ccc(CNC[C@H]2Cn3c(-c4ccc5c(c4)OCCO5)cnc3CO2)cc1`?
FLuc inh-1: inactive; HEK293 tox: -22%[172 µM]; NPR1 antag: -20%[70.6 µM]; NIH3T3 tox: -24%[174 µM]

Results for CN(c1ccc(NC(=O)Nc2ccc(OC(F)(F)F)cc2)cc1)c1ccnc(Nc2cccc(S(N)(=O)=O)c2)n1 ?
FLuc SDR -ATP: 16%; FLuc SDR ATP: 9%; FLuc inh-2: 2%

Results for O=C(c1ccccc1F)N1CCCN(c2nc3ncccc3o2)CC1 ?
FLuc inh-1: inactive; HEK293 tox: -9%; NPR1 antag: 9%; NIH3T3 tox: -30%

Results for COc1ccc(-c2noc(C(=O)O)c2[C@H](C)O)cc1 ?
FLuc inh-1: inactive; HEK293 tox: 4%[230 µM]; NPR1 antag: 2%[70.6 µM]; NIH3T3 tox: inactive

What do the screens show for `Cc1cc(S(=O)(=O)N2CCC(n3cnnc3-c3ccccc3)CC2)ccc1F`?
FLuc inh-1: inactive; HEK293 tox: -23%; NPR1 antag: -28%; NIH3T3 tox: -23%

How did COc1cccc(-c2ncc3c(n2)OCCN(c2ccccc2)C3=O)c1 do in these assays?
FLuc inh-1: 0.4µM*; HEK293 tox: 10µM*; NPR1 antag: 8.9µM*; NIH3T3 tox: 8.9µM*; FLuc SDR -ATP: 3.2µM*; FLuc SDR ATP: inconclusive; FLuc inh-2: 1.8µM*

How did O=S(=O)(c1cc(F)cc(F)c1)N1CCCC(Cn2c(C3CC3)nc3cccnc32)C1 (centres undefined) do in these assays?
FLuc inh-1: inactive; HEK293 tox: inconclusive; NPR1 antag: 6%; NIH3T3 tox: 40µM*

Results for FC(F)(F)c1ccc(CN2CCn3c(nnc3-c3ccncc3)C2)cc1 ?
HEK293 tox: -26%; NIH3T3 tox: inconclusive
